# Sampled rows, rich in hits. Any-hit rate of the full collection: about 28%.
# CYP2C19 activ = activators of human cytochrome P450 2C19. recombinant CYP2C19, luciferin-H EGE luminescence; stronger effect = higher value; 0 = fully inhibited enzyme, 1 = untreated enzyme. activation factor at 5 µM. 96,000 tested, under 10 active. AID 1025;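 active = activation factor of at least 2 at 5 µM in the primary screen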;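 note: 0 = wells with 2.5 mM tranylcypromine and 1 = vehicle-only wells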
# CYP2C19 inh = inhibitors of human CYP2C19. actives 21% (n = 96,000). AID 778. P33261. CYP2C19 Supersomes, luciferin-H EGE luminescence, 30 min. inhibition, % at 5 µM;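 active = CYP2C19 inhibition above a set limit at 5 µM in the primary screen, cut at about 50% in these data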;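 note: plate controls were negative control wells for no effect and 2.5 mM tranylcypromine positive control for full effect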
# CYP2C9 inh = human CYP2C9 inhibition; P11712; CYP2C9 Supersomes, luciferin-H conversion, luminescence; inhibition, % at 5 µM; actives 20% (n = 96,000);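 active = blocking of liver enzyme CYP2C9 beyond about 50% at 5 µM, limit read from the data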
# Target sequence (P11712 whole entry, looked up): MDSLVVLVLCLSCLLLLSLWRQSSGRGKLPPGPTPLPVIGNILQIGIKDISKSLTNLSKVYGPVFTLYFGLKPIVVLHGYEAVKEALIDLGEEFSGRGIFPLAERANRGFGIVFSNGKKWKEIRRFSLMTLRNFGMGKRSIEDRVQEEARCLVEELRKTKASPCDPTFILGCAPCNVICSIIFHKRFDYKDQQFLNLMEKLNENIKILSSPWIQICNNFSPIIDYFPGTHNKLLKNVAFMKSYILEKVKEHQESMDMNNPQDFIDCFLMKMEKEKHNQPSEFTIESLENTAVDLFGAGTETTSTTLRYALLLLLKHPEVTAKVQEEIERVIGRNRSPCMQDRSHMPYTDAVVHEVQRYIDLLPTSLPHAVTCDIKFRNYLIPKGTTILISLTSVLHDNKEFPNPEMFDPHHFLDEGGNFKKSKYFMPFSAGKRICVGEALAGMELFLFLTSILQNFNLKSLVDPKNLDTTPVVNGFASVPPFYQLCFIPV
# CYP2C9 act = activators of human CYP2C9 | recombinant CYP2C9, luciferin-H conversion, luminescence; stronger effect = higher value; factor 1 = untreated enzyme, 0 = blocked | actives 1.4% (n = 96,000) | activation factor at 5 µM | P11712;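 active = activation factor of 2 or more for CYP2C9 at a 5 µM dose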;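 note: 0 = sulfaphenazole-blocked wells and 1 = vehicle-only wells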
# CD11b adhes inh = CD11b/CD18-fibrinogen binding inhibition | K562 CD11b/CD18 adhesion to fibrinogen, ATPlite luminescence; Mn2+ added to activate the integrin | actives 0.54% (n = 93,000) | inhibition, % at 10 µM;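 active = primary inhibition of 50% or more at 10 µM, then 40% or more on retest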
# CD11b adhes enh = CD11b/CD18-fibrinogen binding enhancement; K562 CD11b/CD18 adhesion to fibrinogen, ATPlite luminescence; activation, % at 10 µM; actives 0.07% (n = 93,000);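 active = 10 µM primary screen giving 50% or more activity, confirmed by 40% or more on retest at that dose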
# Numbers without * were called inactive; / = no result shown.
SMILES,CYP2C19 activ,CYP2C19 inh,CYP2C9 inh,CYP2C9 act,CD11b adhes inh,CD11b adhes enh
Cn1ccnc1SCC(=O)Nc1sccc1C#N,0.7,31,14,0.9,/,/
O=C(Nc1ccc2c(c1)OCO2)C1CCCCN1S(=O)(=O)c1ccccc1 (centres undefined),0,98*,64*,0.4,-4,10
Cc1nc(SCC(=O)Nc2cccc(Cl)c2)n[nH]1,0.4,64*,23,0.8,-18,-3
CCCn1nc(C(=O)NCc2ccccn2)c2ccccc2c1=O,0.8,15,45,0.5,-11,0
Cc1cc(C)n(C(=O)C(C)N2C(=O)c3ccccc3C2=O)n1 (centres undefined),0.5,50,17,0.8,1,3
CC(C)(C)NS(=O)(=O)c1ccc(NC(=O)C(Sc2ccccc2)c2ccccc2)cc1 (centres undefined),0.8,15,63*,0.4,-1,-8
CCOC(=O)CSc1nnc(-c2ccoc2C)n1-c1ccc(OCC)cc1,0.1,92*,82*,0.2,13,-1
O=C(COc1ccc(Cl)cc1)N1CCN(c2ncccn2)CC1,0.3,67*,54*,0.5,-2,1
O=C(COc1ccc(S(=O)(=O)N2CCCC2)cc1)NCc1ccco1,1.1,-13,30,0.7,1,8
COC(=O)c1cc(C(=O)OC)n(Cc2ccc(F)cc2)n1,0.3,74*,29,0.7,-15,7
O=C(COC(=O)CCCSc1nc2ccccc2[nH]1)Nc1ccc(Cl)cc1,/,/,/,/,41,6
CCCCn1c(CNC(=O)C23CC4CC(CC(C4)C2)C3)nnc1SC(C)CC (centres undefined),/,/,/,/,9,8
COc1ccc(CC(=O)OCC(=O)Nc2ccc(Cl)cn2)cc1,0.7,31,48,0.5,-11,3
CCOC(=O)C1CCCN(CCC(=O)Nc2ccccc2)C1 (centres undefined),0.9,14,8,0.9,-4,0
Clc1ccc2c(c1)c1ccccc1n2CN1CCOCC1,0.3,72*,49,0.5,19,-3
COc1ccc(C(=O)c2oc3ccccc3c2N)cc1,0.3,69*,28,0.7,-9,22
CCNc1nc(N)nc(Oc2ccc(OCCOc3ccccc3)nn2)n1,1,0,-1,1,-9,0
O=C(CCS(=O)(=O)c1cccs1)N1CCN(c2ccc(F)cc2)CC1,0.3,72*,18,0.8,/,/
Cc1cc(C)cc(-n2c3nc4ccccc4nc3c3c(=O)n(Cc4ccco4)cnc32)c1,1.1,-9,10,0.9,2,54
CCc1c(C)nc(N)n2c(SCC(=O)N3CCN(c4ccccc4OC)CC3)nnc12,0.7,32,20,0.8,7,0
Cn1c(=O)c2c(nc(N3CCNCC3)n2Cc2cccc3ccccc23)n(C)c1=O,1.1,-12,-8,1.1,-7,0
O=C(NCC1CCS(=O)(=O)C1)Oc1ccccc1 (centres undefined),0.8,16,-5,1.1,3,-1
CC1(C)NC(=O)N(CCCCOc2ccc(Cl)cc2)C1=O,0.1,86*,44,0.6,10,-1
C=CCn1c(=O)c2ccccc2n2c(SCc3c(C(=O)OCC)oc4ccccc34)nnc12,0.4,59*,60*,0.4,12,-3
CCOc1cc(S(=O)(=O)NCCc2ccc(OC)c(OC)c2)c(OCC)cc1-n1cnnn1,0.9,13,76*,0.2,-6,-2
SMILES,CYP2C19 activ,CYP2C19 inh,CYP2C9 inh,CYP2C9 act,CD11b adhes inh,CD11b adhes enh
COCC(C)NC(=O)CSc1nc(-c2ccccc2)c(-c2ccccc2)o1 (centres undefined),0.4,59*,50,0.5,11,-3
Cc1cc(C(=O)OCC(=O)Nc2nc(-c3ccccc3)cs2)c(C)o1,0.9,5,-4,1,-9,-1
CNC(=O)N(C1=NCC(C)(C)S1)c1ccc(F)c(Cl)c1,0.1,91*,51*,0.5,6,0
CC(=O)Nc1ccccc1C(=O)N1CC(C)OC(C)C1 (centres undefined),1.1,-9,3,1,-14,3
COc1ccccc1N1CCN(CC(=O)Nc2ccc(C)c(F)c2)CC1,0.8,16,15,0.9,18,-1
CCOc1cc(-c2nc3ccccn3c2NCC2CCCO2)ccc1O (centres undefined),0.6,37,75*,0.2,-12,6
Cc1cccc(-n2ccnc2SCC(=O)Nc2nccs2)c1,0.4,60*,49,0.5,7,-4
O=C(Nc1ccccc1C(=O)NC(Cc1ccccc1)C(=O)NC1CCCCCC1)c1ccccc1 (centres undefined),0.6,45,71*,0.3,/,/
COc1cccc(NC(=O)c2nnn(Cc3ccc(Br)cc3F)c2N)c1,1.2,-22,11,0.9,2,-3
Fc1ccc(C2CC(c3ccccc3)Nc3ncnn32)cc1 (centres undefined),0.5,53*,-2,1,2,-4
CCCn1c(SCC(=O)c2cc(OC)ccc2OC)nnc1C(C)C,0.1,92*,16,0.8,-3,-1
CCn1c2ccccc2c2nnc(SCC(=O)N3CC(C)OC(C)C3)nc21 (centres undefined),0.8,22,-33,1.3,17,3
CCOC(=O)NC(=O)CSc1nnnn1-c1ccccc1,0.5,46,-94,1.9,-4,0
COC(=O)C(O)(NC(=O)NC(C)=O)C(F)(F)F (centres undefined),1,1,0,1,8,-3
CCCCOc1ccccc1N,1,1,6,0.9,-17,1
CCCCC(=O)NC1(C(F)(F)F)C(=O)Nc2c1c(=O)n(C)c(=O)n2C (centres undefined),0.9,11,0,1,6,4
O=C(c1ccccc1CCc1ccccc1)N1CCN(c2ccccn2)CC1,0.1,91*,95*,0.1,-19,4
COc1ccc(NC(=O)CN(C)S(=O)(=O)c2cccs2)cc1,0.6,44,49,0.5,5,-6
CCc1nc(SCC(=O)Nc2nccs2)c2oc3ccccc3c2n1,0.6,38,76*,0.2,/,/
CCn1c(SCC(=O)NNC(=O)c2ccccc2)nnc1-c1ccncc1,1.1,-13,-8,1.1,-12,-4
Cc1ccc2nc(/C(C#N)=C\c3ccc([N+](=O)[O-])o3)[nH]c2c1,0.9,10,7,0.9,2,-2
CC(=O)Nc1ccc(S(=O)(=O)NCCc2ccc(F)cc2)cc1,0.4,58*,37,0.6,/,/

# Source: PubChem (Sanford-Burnham Center for Chemical Genomics)
